ChEMBL document CHEMBL4513216, “Probing the Open Global Health Chemical Diversity Library for Multistage-Active Starting Points for Next-Generation Antimalarials” (ACS Infect Dis, 2020)
In all, about 69,000 compounds went through this assay and about 8,600 (12%) showed an effect of 50% or more. The list comes from a sample in which strong results are over-represented; it also holds similar structures and randomly drawn compounds.

What follows are compounds tested on Plasmodium berghei (assay: Screen against P. berghei liver stage (PbLuc), transformed with Luciferase, at 10uM). Conditions: tested at 10 uM.
Format: functional, HepG2

Compound | INHIBITION
CC(C)CN1C[C@@H]2C[C@H](C(=O)NCc3cccnc3)[C@H](C1)O2 | 58.5%
COCCN1C(=O)CC[C@@H]2[C@H]1CCN2Cc1cccc(C#N)c1 | 27.6%
COCCO[C@H]1CCN(C(=O)c2ccc[nH]2)[C@H]1Cc1ccncc1 | 42.6%
O=C1N(c2ccsc2)CCC12CCCN(c1ccccn1)C2 (stereo unspecified) | 42.1%
O=C(C1CCCC1)N1C[C@@H]2CCN(c3cccnc3)C[C@@H]2C1 | 54.4%
O=C(Cc1ccc(Cl)cc1)N1CCC(O)(C(F)(F)F)C1 (stereo unspecified) | -55%
Cc1ncc2c(n1)CN(CCOCC(F)(F)F)CC2 | 26.6%
CCN(Cc1ccncc1)CC1(O)CCN(C(=O)c2ccccc2C)C1 (stereo unspecified) | 23.2%
COCCCSc1ccc(NCc2cscn2)cc1 | 26.9%
Cc1cccc(CN2CCc3ncnc(N4CCCC4)c3CC2)n1 | -27.4%
CC(=O)N1CCC1c1cc(N2CC(O)C2)nc(C)n1 (stereo unspecified) | 3.8%
CN(C)CC(=O)N1C[C@H]2CCC[C@@]2(COc2ccccn2)C1 | 52.9%
Cc1ccc(-c2nc(CCNC(=O)NC3CCN(C)CC3)co2)cc1 | -9.14%
O=C(c1cc2c(s1)CCC2)N1CCCC(c2cnccn2)C1 (stereo unspecified) | -94%
CCc1cc(=O)[nH]c(SCc2ccccn2)n1 | -35.5%
Cc1noc(C(C)C)c1C(=O)NCc1cccnc1 | 34.7%
Cc1cnn(CCNCc2nnc(-c3ccccc3)o2)c1 | 31.3%
Cc1ccccc1C(=O)N1C[C@@H]2COC[C@]2(COCc2cccnc2)C1 | 1.9%
O=C(c1ccno1)N1CCc2ncnc(-c3ccncc3)c2CC1 | 35.5%
O=C(Nc1nnc(N2CCCCC2)[nH]1)c1cccs1 | -20.6%
CC(C)N(Cc1ccccn1)C(=O)CCC(=O)c1ccc(F)cc1F | 36.9%
CCc1cc(N2CCC(n3cc(C(=O)NC4CC4)nn3)CC2)ncn1 | 89.3%
CO[C@@]1(C)C[C@@H](O)C12CCN(C(=O)C1(c3ccccc3F)CC1)CC2 | 32.5%
CN(Cc1ccncc1)C1COC2(CCN(Cc3ccccn3)CC2)C1 (stereo unspecified) | 52%

Compound | INHIBITION
Cc1cc(CN(C)C(=O)Nc2ccccc2C)no1 | 67.1%
c1cncc(COC[C@@H]2CCC[C@@]23CNCCO3)c1 | 24%
O=C(c1cccs1)N1CCc2c(nc(N3CCCCC3)[nH]c2=O)C1 | 37.6%
N#Cc1cccc(CS(=O)(=O)NCC(O)Cc2ccccc2)c1 (stereo unspecified) | 30.8%
O=S1(=O)CCN(Cc2cccnc2)[C@H]2CCN(c3ncccn3)CC[C@H]21 | 46.8%
Cc1cnc(C)c(N2CCN(CCCc3[nH]nc(C)c3C)CC2)n1 | 30.3%
COc1cccc(CSCC(=O)NCc2cccnc2)c1 | 54.5%
CC(=O)N1CCCC1c1nnc2n1CCCCC2 (stereo unspecified) | -2.37%
CCSCCC(=O)Nc1ncn(Cc2cccnc2)n1 | -11.1%
COc1cccc(Cl)c1C(C(=O)O)N(C)Cc1c(C)n[nH]c1C (stereo unspecified) | 57.6%
CS(=O)(=O)CCCSCc1ccc(Br)c(F)c1 | -59.7%
Cc1cc(C)nc(CN(C)c2nc(C3CCCC3)nc3c2cnn3C)c1 | 0.87%
O=C1O[C@@H]2CN(Cc3ccncc3)C[C@@H]2N1CCCN1CCOCC1 | -43.5%
Cc1cc(C)nc(CN2CCOC(c3ccc(Cl)cc3)C2)n1 (stereo unspecified) | 41.5%
CSc1ccc(-c2noc(CN(CC(C)C)CC(C)C)n2)cc1 | 65.8%
CCn1cc(NC(=O)NCc2ccc(CN3CCOCC3)cc2)cn1 | 30.2%
CS(=O)(=O)NC[C@]12COC[C@H]1CN(CCc1ccccc1)C2 | 65.1%
Cc1c(CNC2CCN(c3ccccc3OC(F)F)C2)cnn1C (stereo unspecified) | 5.64%
CCN(Cc1ccncc1)Cc1cn(-c2ccccc2)nn1 | 5.33%
NC(=O)C(NC1CCN(Cc2ccc(F)cc2)CC1)c1ccccc1 (stereo unspecified) | -106%
CNC(=O)NC(=O)CN(Cc1ccc(C#N)cc1)Cc1cccc(F)c1 | -0.85%
O=C([C@H]1CN(CCc2ccccc2)C[C@H]2OCC[C@@H]12)N1CCCO1 | 8.57%
CC(C)NC(=O)N1CCN(Cc2ccccn2)CC2(CC(=O)N(C)C2)C1 (stereo unspecified) | 42.4%
CN(CCOc1ccc(C#N)cc1)CC1CCS(=O)(=O)C1 (stereo unspecified) | 22.6%

Compound | INHIBITION
CN(C)c1cc(C2CCCN2)ccn1 (stereo unspecified) | 33.54%
CC1CN(CCc2ccccn2)CCN1c1ccc2nncn2n1 (stereo unspecified) | 15.6%
CN(CC1CCCCO1)c1ncnc2cc(F)ccc12 (stereo unspecified) | 4.68%
CCn1ncc2c1C(COC)CN(Cc1cccnc1)C2 (stereo unspecified) | -67.6%
Cc1ccc(-c2cc(CNc3ncnc4c3CCNCC4)no2)cc1 | 93.1%
CC(C)OC(=O)NCc1ccc(NCc2cnn(C(C)(C)C)c2)cc1 | 18.9%
CN1CCCC1CCn1ccnc1-c1nc(-c2ccccc2)no1 (stereo unspecified) | 51.8%
CC1=Nc2c(c(=O)[nH]n2C(C)C)C(c2cccc(OC(F)F)c2)S1 (stereo unspecified) | -28.4%
COc1cccc(N2CC3(CCN(Cc4nccn4C)C3)CC2=O)c1 (stereo unspecified) | 40.4%
COc1ccc2c(c1)CC(NCc1cccc(NC(C)=O)c1)CC2 (stereo unspecified) | 59.1%
O=C(c1ccn(-c2ccccc2Cl)n1)N1CCCSCC1 | -15.3%
COC(=O)N1CC(C)=C(C)CN1C(=O)Nc1cccc(Cl)c1 | -28.6%
Cn1cc(N2CCC3(CCCN(Cc4ccoc4)C3)C2=O)cn1 (stereo unspecified) | -2.72%
O=S(=O)(Cc1ccon1)N1CCN(c2ccncc2Cl)CC1 | 38.9%
COC(=O)c1ccc(N(C(=O)c2cscn2)C(C)C)c(C)c1 | 27%
COc1cccc(C(CO)NC(=O)NC(C)C)c1 (stereo unspecified) | 91.1%
Cc1ccc(C(=O)NC2CCOc3ccccc32)cc1S(C)(=O)=O (stereo unspecified) | 16.2%
Cc1cnn(CC2CCCN2C(=O)c2c(C)noc2C)c1 (stereo unspecified) | 12.7%
COc1ccc(CCN2CC(NCc3ncc[nH]3)CC2=O)cc1 (stereo unspecified) | -5.19%
CCc1ccc(CN2CCC3(CC2)CNC(=O)CO3)o1 | 33.7%
Cc1cccnc1CN1CCCCC1c1ccn2ccnc2n1 (stereo unspecified) | 45.6%
CNC(=O)CCOC(=O)c1cccc(-n2cccn2)c1 | 77.7%
Cc1oncc1C(=O)N1CCC2(CCN(Cc3ccccn3)C2=O)C1 (stereo unspecified) | 25.1%
